# Source: PubChem BioAssay AID1985 (Southern Research Specialized Biocontainment Screening …, 2009)
# Screen size: about 2,300 compounds; about 1,000 (43%) were called active. The set was probably picked from earlier hits. Some of the results follow. Results with a measured potency or affinity are listed apart. Values without a mark were called inactive. How the calls were made is not given here.
# Test: modified counter assay using GFP fluorescence, PhoP regulon inhibitor project, dose response (AID 1985)
# Settings: S. Typhi, 4 h; series mostly up to 150 µM; inhibition: at the top concentration
row,SMILES,inhibition [%]
1,CCS(=O)(=O)N1CCN(C2CCC(c3ccccc3)CC2)CC1 (centres undefined),17.6
2,C[N+]12CN3CN(CN(C3)C1)C2,-32.6
3,CCOC(=O)c1ccc(NC(=O)CSC(=S)N2CCOCC2)cc1,5.39
4,CC1CCN(CCC(=O)Nc2ccc(Cl)cc2)CC1,21.7
5,COCc1[nH]nc2c1C(c1c(F)cccc1Cl)C(C#N)=C(N)O2 (centres undefined),-5.17
6,CCOC(=O)c1cnn2c1[nH]c(=O)c1ccccc12,29.2
7,O=C(CCC(=O)Nc1nnc(C2CCCCC2)s1)NCC1CCCO1 (centres undefined),14.5
8,CCCC1C(c2ccc(OC)cc2)C(C#N)(C#N)C2(C#N)CC1(N)NC2=O (centres undefined),-9.05
9,COc1ccc(C2CC(=O)N3CN(Cc4ccco4)CSC3=C2C#N)cc1 (centres undefined),5.1
10,CCOC(=O)c1sc(N)c(C(=O)OC)c1C,-7.16
11,CC(C)c1cc(C(=O)Nc2ccc3c(c2)OCO3)no1,-33.7
12,Cc1nc2ccccc2nc1N/N=C/c1ccc(O)cc1O,25.3
13,Oc1ccc(C=NC2CCCCC2)c(O)c1,11.3
14,Cc1cc(C=O)c(O)cc1O,-34.1
15,Cc1oc(/N=C/c2ccc(O)cc2O)c(C#N)c1C,-15.2
16,Oc1ccc(C=Nc2ccc3ncccc3c2)c(O)c1,28.7
17,Oc1ccc(C=Nc2cccc3ncccc23)c(O)c1,14.6
18,CCOc1ccccc1NC1=NC2CS(=O)(=O)CC2S1 (centres undefined),6.45
19,Cc1ccc(-c2cc(N)nc(-c3ccccc3)c2)cc1,20.1
20,O=C(CN(C(=O)CNS(=O)(=O)c1ccccc1)C1CCCC1)NCc1ccco1,20.2
21,COc1ccccc1NC(=O)CN1CCN(c2ccccc2)CC1,11.5
22,CCN1CCN(c2cc(C)c3cc(NC(=S)N4CCN(c5ccccc5F)CC4)ccc3n2)CC1,-5.31
23,COc1cccc(NC(=O)N2CCCC(C(=O)Nc3ccccc3OC)C2)c1 (centres undefined),-17.7

row,SMILES,inhibition [%]
1,O=S(=O)(Nc1cccc(-c2cn3c(n2)SCC3)c1)c1ccc(F)cc1F,-3.71
2,NC(=O)Oc1cccc(OC(N)=O)c1,36.5
3,CC(=O)c1ccc(OC(=O)c2cc3ccccc3oc2=O)cc1,-13
4,CCN(CC)c1cc(C)c2cc(NC(=O)c3ccccc3F)ccc2n1,6.11
5,COc1ccc(-n2cnc3c(sc4nc(N5CCOCC5)c5c(c43)CCCC5)c2=O)cc1,-5.75
6,O=C(CCCCCn1c(=S)[nH]c2ccc(N3CCOCC3)cc2c1=O)NC1CCN(Cc2ccccc2)CC1,-1.01
7,O=C(Nc1ccncc1)c1cc(-c2ccccn2)nc2ccccc12,26.8
8,Cc1cc(Cl)ccc1OCC(=O)Nc1nc(-c2cccnc2)cs1,16.9
9,CC(C)[C@H](NC(=O)c1ccccc1Cl)C(=O)Nc1nc(-c2ccccn2)cs1,-20.5
10,CC1CC(C)CN(S(=O)(=O)c2ccc3c(c2)oc(=O)n3CC(=O)N(C)Cc2ccccc2)C1 (centres undefined),4.43
11,COc1ccccc1Nc1nc(Cl)c(C=O)s1,20.2
12,c1ccc2c(c1)CCc1ccccc1C2=C1CCNCC1,-28.7
13,COc1ccc(Cn2nnnc2C(c2cc3ccc(OC)cc3[nH]c2=O)N2CCC(C)CC2)cc1 (centres undefined),0.02
14,Clc1ccc(CN2CCN(/N=C/c3ccco3)CC2)cc1,-0.84
15,CCOc1ccc(N2C(=O)S/C(=C\c3ccc(O)c(OC)c3)C2=O)cc1,14.3
16,Fc1ccc(NC(=S)Nc2cc(-c3ccccc3)[nH]n2)cc1Cl,-10.5
17,C/[N+]([O-])=C1\Cc2ccccc2C1=O,-7.55
18,COc1ccc(CCN(C(=O)C(F)(F)F)C(C(=O)NC2CCCC2)c2cccs2)cc1 (centres undefined),10.9
19,O=C(O)c1cccc(NC2=Nc3cccc4cccc2c34)c1,-3.67
20,Cc1cc(C)c2c(N)c(C(=O)c3ccc(Cl)c(Cl)c3)sc2n1,-12.8
21,COc1ccc(Cl)cc1N(C)C(=O)CCNC(=O)Cn1cnc2ccccc2c1=O,19.2
22,COc1ccc(Nc2cc(C)nc(NCc3ccccc3)n2)cc1,20.2
23,Cc1cc(N2CCC(C)CC2)nc(NCc2ccccc2)n1,21.8

row,SMILES,inhibition [%]
1,CN(C)C=NC(=O)c1cc(C(=O)c2ccc(Cl)cc2Cl)c[nH]1,26
2,CCN(CC)CCN(C(=O)c1cccc([N+](=O)[O-])c1)c1nc2ccc(OC)cc2s1,33.3
3,C=CCOc1ccc(Cl)cc1CNC1CCCC1,20.3
4,O=C(COc1ccc(Br)cc1CNCCc1ccccc1)NCc1ccccc1,26.1
5,CC(=O)c1c(C)[nH]c(C(=O)OCC(=O)NCC(C)C)c1C,-5.83
6,Cc1c(CN(C)C)c2c(n1Cc1ccccc1)C(=O)c1ccc(Br)cc1-2,28
7,NC(=O)c1ccc[n+]([C@H]2O[C@@H](COP(=O)([O-])OP(=O)(O)OC[C@H]3O[C@@H](n4cnc5c(N)ncnc54)[C@H](O)[C@@H]3O)[C@H](O)[C@@H]2O)c1,33.2
8,CCOC(=O)C(NC(=O)c1cccnc1)(Nc1cccc(C)n1)C(F)(F)F (centres undefined),-7.66
9,Cn1c(=O)c(=O)n(C)c2cc(S(=O)(=O)N3CCc4ccccc43)ccc21,-1.84
10,COc1ccc(-c2nc3cc(NC(=O)Cc4ccc(OC)c(OC)c4)ccc3o2)cc1,-33.6
11,COC(=O)c1cc2oc(C)cc2n1CC(=O)Nc1ccc(C)c(C)c1,3.22
12,CC(C)OC(=O)Cn1c(=O)sc2ccccc21,-7.83
13,CC(=O)Nc1ccccc1-c1nc2ccc(C(=O)N3CCN(c4cc(C)ccc4C)CC3)cc2[nH]c1=O,-0.17
14,COc1ccc(Cl)cc1C(=O)C1CCCN(CCO)C1 (centres undefined),-12.2
15,COc1c(Br)cc2c(C)c(C(=O)N3CCOCC3)oc2c1Br,-17.8
16,CCCCCCOc1ccc(CN2CCN(CC)CC2)cc1,28.1
17,CCCN(CCC)c1nc(C)cc(C(C#N)c2nc3ccccc3o2)n1 (centres undefined),-11.7
18,CN(CC(=O)NCc1ccncc1)S(=O)(=O)c1ccccc1,-30.7
19,O=c1cc(-c2ccc(Cl)cc2)[nH][nH]1,-26
20,Cc1cc(N=Nc2ccccc2)c(NCC(O)C(O)C(O)CO)cc1C (centres undefined),10.9
21,O=C1c2ccccc2C(=O)N1CCCP(=O)(O)CCc1ccccc1,-26.5
22,Cc1ccc(C)c(N/C(N)=N/c2nc(C)cc(C)n2)c1,9.72
23,Cc1cc(C)c(-n2nnnc2SC(C)C)c(C)c1,-0.97

row,SMILES,inhibition [%]
1,Cc1ccccc1N1C(N)=NC(N)=NC1(C)C,-6.52
2,COc1cc(/C=N/N(C)S(=O)(=O)c2ccc(C)cc2)cc([N+](=O)[O-])c1O,36.4
3,COc1ccccc1CNC(=O)Cn1c(=O)oc2cc(S(=O)(=O)N3CCCC3)ccc21,12.1
4,CCCCN1/C(=C/c2cccc[n+]2C)Sc2cc(NC(C)=O)ccc21,5.75
5,CCCCc1cc(=O)oc2cc(C)c(CN3CCCC3)c(O)c12,20.6
6,O=C(NC(O)C(=O)c1ccccc1)c1ccc(F)cc1 (centres undefined),-23.6
7,O=C(/C=C/c1ccc(Cl)cc1Cl)NCc1ccncc1,16.7
8,COc1ccccc1/C=C/C(=O)Nc1cccc(C(C)=O)c1,24.2
9,Cc1ccc(N2C(N)=C(C#N)C(c3cccnc3)C3=C2CC(C)(C)CC3=O)cc1 (centres undefined),-21.1
10,CCOc1cc(CNC(C)(C)CO)cc(Br)c1OCc1ccc(Cl)cc1Cl,32.3
11,OCCCCNCc1ccc(OCc2ccccc2Cl)cc1,23.7
12,COc1cc(CNC2CCCC2)cc(Cl)c1OCc1ccccc1Cl,-28.1
13,CCOC(=O)c1c(C)[nH]c(C(=O)CN2C(=O)NC(C)(c3ccc4ccccc4c3)C2=O)c1C (centres undefined),-6.21
14,Cc1cc(=O)oc2ccc(OCC(=O)N3CCC(C)CC3)cc12,14.8
15,O=C(O)COc1ccc(F)cc1Br,3.92
16,O=C(COc1ccc(Cl)cc1)N1CCN(C2CCCC2)CC1,-26.3
17,CC1CC1C(=O)Nc1nc2ccc(S(C)(=O)=O)cc2s1 (centres undefined),6.02
18,CCOC(=O)Cc1csc(NC(=O)c2ccc(S(=O)(=O)N3CCCC3)cc2)n1,-6.85
19,Cc1ccc(-c2nc(C(=O)NCCCN(C)C)cc3c2[nH]c2ccccc23)cc1,15.2
20,O=C(Cn1cnc2cc([N+](=O)[O-])ccc2c1=O)Nc1ccccc1Cl,4.55
21,O=C(Nc1nccs1)c1ccc(Cl)cc1[N+](=O)[O-],2.12
22,O=C(NCCCN1CCOCC1)C(C(=O)c1ccccc1)n1ccccc1=O (centres undefined),25.3
23,CCCCNC(=S)Nc1ccc([N+](=O)[O-])cc1,37.9

row,SMILES,inhibition [%]
1,COc1cc(CNc2ccc(N3CCN(C(C)=O)CC3)cc2)ccc1OCc1ccccc1,-2.24
2,COc1ccc(CNCCc2c[nH]c3ccccc23)c(OC)c1C,0.46
3,COc1cc(CNCCc2c[nH]c3ccccc23)ccc1OCc1ccccc1F,8.11
4,O=C(Cn1c(C(F)(F)F)nc2ccccc21)NCCCN1CCOCC1,-22.6
5,Cc1ccc(S(=O)(=O)N(Cc2n[nH]c(=S)n2-c2ccccc2)c2ccccc2)cc1,-23
6,COc1ccccc1OCc1nnc(SCC(=O)NCc2ccco2)n1Cc1ccco1,-24.1
7,O=C(Nc1ccc(Br)cc1)N1CCCCC1,22.6
8,O=C(Cn1nc(Cl)nc1Cl)c1ccc([N+](=O)[O-])cc1,27.9
9,COc1cc(C(=O)NC(=S)Nc2cccc3nc(C)ccc23)cc(OC)c1OC,-5.39
10,CN(C)S(=O)(=O)c1cccc(NC(=O)c2cnccn2)c1,10.4
11,COc1ccc(C(=O)NNS(=O)(=O)c2ccccc2)cc1OC,-24
12,CCn1c(CNC(=O)c2ccc(OC)cc2)nnc1SC,1.63
13,CCOc1ccc2nnnn2n1,-9.4
14,COc1ccc2c(c1)cc1n2CCN=C1N,-17.6
15,CCC(C)(C)NC(=O)COc1ccc(C(=O)c2ccccc2)cc1,-7.83
16,CCOCCCNC(=O)C(c1ccc(OC)cc1)N(Cc1cccs1)C(=O)c1ccccn1 (centres undefined),9.15
17,COCCCNC(=O)c1cc(OC)c(OC)c(OC)c1,10.2
18,Cc1ccc(OCC(=O)N2CCN(S(C)(=O)=O)CC2)cc1,-33.7
19,Cc1oc2nc(SCCCC(=O)NCCCO)nc(N)c2c1C,-14.7
20,COc1cc(C(=O)Nc2ccc3c(c2)OCCO3)ccc1OC(C)C,28.5
21,CCCC(C(=O)NCC1CCCO1)N(Cc1ccco1)C(=O)CNS(=O)(=O)c1ccc(F)cc1 (centres undefined),23
22,O=C1c2ccccc2C(=O)N1CCC(c1ccccc1)c1ccco1 (centres undefined),-29.2
